An excerpt weighted towards active compounds, which were near 21% of everything screened.
Shiga inhibitor = inhibitors of Shiga toxin in Vero cells | AID 2315 | inhibition, % at 38.7 µM | 290,000 tested, 9.2% active | Vero cells, Shiga toxin protein synthesis inhibition reporter; in the data active = inhibition mostly above about 28%, no sharp cut-off; inactive = mostly below about 43%
Pf growth 96h = P. falciparum growth inhibition at 96 hour, primary screen for plastid delayed-death inhibitors; P. falciparum luciferase reporter growth, 96 h; Potency, µM (titrated, usually from 28.7 µM), usual class: inhibitors; 320,000 tested, 6.9% active; AID 504834
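P. falciparum expressing integrated firefly luciferase, in erythrocytes at 2% hematocrit, 0.05% parasitemia, incubated with compounds 96 h at 37 C, 5% CO2. Growth inhibition read as loss of luminescence; two-generation exposure targets delayed-death apicoplast inhibitors.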
Pf growth 48h = P. falciparum growth inhibition at 48 hours (one generation); P. falciparum luciferase growth in erythrocytes, 48 h; Potency, µM (highest dose often 28.7 µM), hits mostly inhibitors; 310,000 tested, 5.9% active
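In quantitative HTS format, infected erythrocytes bearing luciferase-reporter parasites were treated for a single generation at 37 C. Luminescence after adding detection reagent served as the growth measure.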
Cycloheximide cs = counter-screen hit for Shiga toxin inhibitors, cycloheximide | cell reporter, cycloheximide protein synthesis inhibition counterscreen | max response, % | 300,000 tested, 12% active | AID 2314; in the data active = max response mostly above about 13%, no sharp cut-off; inactive = mostly below about 14%; also: read at 38.3 µM for the half of the compounds with a filed dose
Of the large screens only hits and unclear results are named; the others gave an inactive call. Unless noted, calls follow the shape of the dose curve; as a rule, active = well fitted inhibition curve with a large enough effect; inconclusive = small, poorly fitted or top-dose-only effect, or another doubt; inactive = no such curve, though single readings can be large or run the other way.

CCN1CCN(c2nc3c(c(=O)[nH]c(=O)n3C)n2CCCSc2ncccn2)CC1	Pf growth 96h inconclusive
CCc1ccc(Nc2nnc(SCC(=O)c3c(N)n(C4CC4)c(=O)[nH]c3=O)s2)cc1	Pf growth 96h inconclusive (no result: Shiga inhibitor, Cycloheximide cs)
N=c1c(C(=O)NC2CCCCC2)cc2c(=O)n3ccccc3nc2n1Cc1cccnc1	Pf growth 48h inconclusive
CCOC(=O)C(=O)Nc1ccc(OCc2ccccc2)cc1	none
COc1cc(/C=N/OCC(=O)NC2CCS(=O)(=O)C2)ccc1OC(F)F (configuration not stated)	Pf growth 96h inconclusive
CCC(=O)Nc1cc(-c2nn3c(C)nnc3s2)ccc1C	none
COC(=O)C1=C(C)N(Cc2ccc(C)cc2)C(=O)C1	Pf growth 48h inconclusive
CCSC(=S)Nc1c(C)n(C)n(-c2ccccc2)c1=O	none
COc1ccc(CCNC(=O)CCC(=O)N2CCOc3ccccc32)cc1OC	none
CCN(CC(=O)Nc1ccc(NC(C)=O)cc1)C(=O)/C=C/c1cn(Cc2ccccc2)nc1-c1cccnc1	Pf growth 96h 10µM, Pf growth 48h inconclusive (no result: Shiga inhibitor, Cycloheximide cs)
COCC1CCCN(C(=O)c2cc(COc3cncc(Cl)c3)on2)C1 (configuration not stated)	Shiga inhibitor 100.9, Pf growth 96h inconclusive, Cycloheximide cs 40.7
Cc1cc(N/N=C/c2ccccc2)nc(N)n1	Shiga inhibitor 49.8, Pf growth 48h inconclusive, Cycloheximide cs 19.7
CCOCCCNC(=O)c1cn(CC)c2ccc(S(=O)(=O)N3CCOCC3)cc2c1=O	Pf growth 96h 10µM
CN(C(=O)CSc1nnc(COc2ccccc2F)n1N)C1CCS(=O)(=O)C1 (configuration not stated)	none (no result: Shiga inhibitor, Cycloheximide cs)
Cc1cc2nn(-c3ccccc3)nc2cc1NC(=O)c1cccs1	Shiga inhibitor active, Pf growth 96h inconclusive, Cycloheximide cs 22
O=C(N1CCOCC1)N1CCN(S(=O)(=O)N2CCCCC2)CC1	Pf growth 96h 4.15µM
O=C(COc1ccccc1F)N1c2ccccc2CCc2ccccc21	Pf growth 96h inconclusive
O=C(CS(=O)(=O)c1c[nH]c2ccccc12)N1CCc2ccccc21	none
Cc1ccc(NC2=NC(c3ccc(C)cc3)n3c(nc(C)cc3=O)N2)cc1 (configuration not stated)	Pf growth 96h 11.7µM, Pf growth 48h inconclusive
OCCCNc1cc(-c2ccccc2)nc2cc(-c3ccc(F)cc3)nn12	Pf growth 48h inconclusive (no result: Shiga inhibitor)
CCCCC(=O)N/N=C/c1sccc1C	none
Cc1c(OCC(=O)N[C@@H](Cc2ccccc2)C(=O)O)ccc2c1oc(=O)c1ccccc12	none
CCOC(=O)CNC(=O)C(CO)NC(=O)OCc1ccccc1 (configuration not stated)	Pf growth 96h inconclusive, Cycloheximide cs 26
CC(C)C1=NN(C(=O)c2ccccc2)C(O)(C(C)(C)C)C1 (configuration not stated)	Cycloheximide cs 29.0
CCC(=O)Nc1cc2nn(-c3ccccc3)nc2cc1Cl	Shiga inhibitor 80, Cycloheximide cs 43
Cc1cc(C)c(S(=O)(=O)c2ccccc2C)c(SCC(C)C)n1	Pf growth 96h 12µM, Pf growth 48h inconclusive
Nc1nnnn1/N=C/c1cccc(Oc2ccccc2)c1	Pf growth 96h 7.38µM
CCn1c(SCC(O)c2ccccc2)nnc1-c1ccccc1 (configuration not stated)	Shiga inhibitor 28.2, Cycloheximide cs 39.2
CCN(CC)c1nc(Oc2ccc(C(=O)NN)cc2)nc(Oc2ccc(C(=O)NN)cc2)n1	Pf growth 96h 9.28µM, Pf growth 48h 9.28µM
O=C(Nc1ccc2c(c1)CCC2)c1ncoc1-c1ccccc1F	Cycloheximide cs 27
CCn1ncc(/C=N/NC(=O)c2cc(Cl)ccc2OC)c1C	none
O=C(COc1ccc([N+](=O)[O-])cc1)NC(=O)NC1CCS(=O)(=O)C1 (configuration not stated)	none (no result: Shiga inhibitor, Cycloheximide cs)
COc1cccc(NC(=O)C2CCN(Cc3cnn(-c4ccccc4)c3-n3cccc3)CC2)c1	Pf growth 96h inconclusive, Cycloheximide cs 51 (no result: Pf growth 48h)
O=C(/C=C/c1ccco1)Nc1ccc(Cl)c(S(=O)(=O)N2CCOCC2)c1	Shiga inhibitor 74.1, Pf growth 48h inconclusive, Cycloheximide cs 19.9
CCC(=O)c1ccc(-c2ccccc2)cc1	Cycloheximide cs 29
O=C(CCSCc1ccccc1Cl)N1CCN(c2ccccn2)CC1	Shiga inhibitor 44, Cycloheximide cs 41
COC(=O)C1CCN(C(=O)COC(=O)c2cc(-c3ccccc3)nc3ccc(OC)cc23)CC1	Pf growth 96h inconclusive, Pf growth 48h 13µM (no result: Shiga inhibitor, Cycloheximide cs)
Cc1ccc(SCC(=O)N/N=C/c2ccco2)cc1	Pf growth 96h inconclusive, Pf growth 48h inconclusive
Cc1nc(-c2ccncc2)nc(NCCNc2ncccc2C(F)(F)F)c1Cl	Pf growth 96h inconclusive, Pf growth 48h 10µM
Cc1occc1C(=O)NNC(=S)Nc1ccccc1	Shiga inhibitor 76.6, Cycloheximide cs 35.0

Screens as filed in PubChem.
